Assay results from PubChem BioAssay (NCATS).
Inconclusive results are not listed. Active and inactive are the calls of the source. Calls follow the shape of the dose curve; as a rule, active = well fitted curve in the direction sought with a large enough effect; inconclusive = small, poorly fitted or top-dose-only effect, or another doubt; inactive = no such curve, though single readings can be large; an effect the other way counts as inactive or inconclusive. Non-standard residues stand in square brackets, D forms with d. Residues, ends and D or L forms follow the SMILES beside them. *: point of attachment. Sta = CC(C)C[C@H](N)[C@@H](O)CC(=O)O; Isovaleryl = CC(C)CC(=O)*

Experiments:
[1] = target: Retinaldehyde dehydrogenase 3 (Homo sapiens) (UniProt P47895); assay: qHTS for Inhibitors of the Aldehyde Dehydrogenase Family (ALDH1A3) Primary screen (AID 2061315)
[2] = BET inhibitor-based combinations targeting novel dependencies in MECOM-rearranged (r) AML: MV-4-11 cell line (AID 2202233); also: nearly all actives have a fitted effect of over 45% in size
Outline: (§1)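 Using pin-tool transfer, drugs were added in 11 doses to cells (500/well), incubated 48 hr, and assessed with CellTiter-Glo. Z-AUC is a mean-centring transformation applied separately to each screened line.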

[3] = BET inhibitor-based combinations targeting novel dependencies in MECOM-rearranged (r) AML: SET-2 cell line (AID 2202231); conditions: SET-2 AML cells viability, CellTiter-Glo luminescence, 48 h; viability: stronger effect = lower value, concentration not given here; also: nearly all actives have a fitted effect of over 35% in size;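 as to viability: plate controls were DMSO treated cells for no effect and wells without cells for full effect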
Outline: (§2)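 Viability of cells (500 per well) is scored by luminescent CellTiter-Glo at 48 hr post-dosing. Eleven-point titrations are normalized to DMSO and empty controls and reduced to AUC values.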

[4] = BET inhibitor-based combinations targeting novel dependencies in MECOM-rearranged (r) AML: OCI-AML3 cell line (AID 2202232); conditions: Potency: OCI-AML3 viability; also: nearly all actives have a fitted effect of over 35% in size
Outline: as §2

[5] = BET inhibitor-based combinations targeting novel dependencies in MECOM-rearranged (r) AML: UCSD-AML1 cell line (AID 2202235); also: nearly all actives have a fitted effect of over 40% in size
Outline: as §1

[6] = BET inhibitor-based combinations targeting novel dependencies in MECOM-rearranged (r) AML: AML-191 cell line (AID 2202236; also: nearly all actives have a fitted effect of over 35% in size)
Outline: as §2

[7] = BET inhibitor-based combinations targeting novel dependencies in MECOM-rearranged (r) AML: HNT-34 cell line (AID 2202234); also: nearly all actives have a fitted effect of over 35% in size
Outline: as §1

[8] = BET inhibitor-based combinations targeting novel dependencies in MECOM-rearranged (r) AML: AML-194 cell line (AID 2202237; also: nearly all actives have a fitted effect of over 40% in size)
Outline: as §2
Potency is read from the fitted curve at half-maximal effect.

COc1ccc(OC)c(-c2ccc(NC(=O)c3ccncc3F)cc2)c1
inactive: Potency [1]

O=C1NC(=O)C(c2c[nH]c3ccccc23)=C1c1c[nH]c2ccccc12
active: Potency [2] 2.63 µM

CC[C@@H]1C(=O)N(C)c2cnc(Nc3ccc(C(=O)NC4CCN(C)CC4)cc3OC)nc2N1C1CCCC1
active: Potency [3] 0.468 µM | Potency [4] 0.0525 µM | Potency [2] 0.105 µM | Potency [5] 0.105 µM | Potency [6] 0.166 µM

Cc1nc2cnc3ccc(C#Cc4cccnc4)cc3c2n1-c1ccc(C(C)(C)C#N)cc1
active: Potency [3] 1.66 µM | Potency [4] 2.95 µM | Potency [2] 0.742 µM | Potency [7] 0.525 µM | Potency [6] 0.59 µM | Potency [8] 0.468 µM

CN(C)CCN1C(=O)c2cccc3cc(N)cc(c23)C1=O
active: Potency [3] 14.8 µM | Potency [2] 3.72 µM | Potency [7] 10.5 µM | Potency [6] 13.2 µM | Potency [8] 16.6 µM

CN[C@@H]1CN(c2ccc3c(=O)c(C(=O)O)cn(-c4nccs4)c3n2)C[C@@H]1OC
active: Potency [3] 3.23 µM | Potency [4] 1.15 µM | Potency [2] 0.323 µM | Potency [7] 1.15 µM | Potency [6] 1.82 µM | Potency [8] 1.29 µM

O=C(CCCCCCC(=O)Nc1cccnc1)NO
active: Potency [3] 5.25 µM | Potency [4] 5.9 µM | Potency [2] 2.35 µM | Potency [7] 4.68 µM | Potency [5] 7.42 µM | Potency [6] 3.32 µM | Potency [8] 8.33 µM

CC(COc1ccccc1)N(CCCl)Cc1ccccc1 (stereo unspecified)
inactive: viability [3] 99.7% | Potency [5] | Potency [6] | Potency [8]
active: Potency [7] 16.6 µM

COc1cc(C)c(Sc2cnc(NC(=O)c3ccc(CNC(C)C(C)(C)C)cc3)s2)cc1C(=O)N1CCN(C(C)=O)CC1 (stereo unspecified)
active: Potency [4] 14.8 µM | Potency [2] 4.17 µM | Potency [7] 16.6 µM | Potency [5] 14.8 µM | Potency [6] 14.8 µM | Potency [8] 11.8 µM

CC1=C2C[C@@]3(C)C(CCC[C@@H]3C)C(O)C2OC1=O (stereo partly specified)
inactive: Potency [1]

CCOc1ccccc1N=Nc1c(C)[nH]n(-c2nc(-c3ccccc3)cs2)c1=O
inactive: viability [3] 118% | Potency [2] | Potency [7] | Potency [5] | Potency [6] | Potency [8]

COC(=O)CC1OC(C)C2=C(O)c3c(O)cccc3C(=O)C23OC13 (stereo unspecified)
active: Potency [1] 1.58 µM

COc1cc(CCc2ccc(OCC=C(C)C)cc2)cc(OC)c1OC
inactive: Potency [1]

CC(C)CC(=O)N[C@H](C(=O)N[C@H](C(=O)N[C@@H](CC(C)C)[C@@H](O)CC(=O)N[C@@H](C)C(=O)N[C@@H](CC(C)C)[C@@H](O)CC(=O)O)C(C)C)C(C)C (Isovaleryl-VV[Sta]A[Sta]-OH)
inactive: Potency [2] | Potency [7] | Potency [5] | Potency [6] | Potency [8]

C#C[C@]1(O)CC[C@H]2[C@@H]3CCC4=CC(=O)CC[C@@H]4[C@H]3CC[C@@]21CC
active: Potency [2] 13.2 µM
inactive: viability [3] 103% | Potency [4] | Potency [7] | Potency [8]
